Screening data deposited in PubChem by National Center for Advancing Translational Sciences (NCATS).
A selection: hits, their analogues and other compounds. The true share with any hit is near 13%.
ALDH1A1 block = qHTS Assay for Inhibitors of Aldehyde Dehydrogenase 1 (ALDH1A1). Aldehyde dehydrogenase 1A1 (Homo sapiens), P00352. Purified ALDH1A1, NADH fluorescence, propionaldehyde substrate. Potency, µM (titrated, usually from 75.3 µM), for the others: at the highest dose activity, negative = inhibition, actives largely listed as inhibitors. 220,000 tested, 7.3% active; active = well fitted inhibition curve with a large enough effect, not every such curve was filed as active; inconclusive = small, poorly fitted or top-dose-only effect, or another doubt; inactive = no such curve, though single readings can be large or run the other way;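 note: potency is the fitted concentration of half-maximal effect; plate controls were no enzyme wells and a reference inhibitor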
miR-21 act = qHTS Assay for Modulators of miRNAs and/orActivators of miR-21. 340,000 tested, under 10 active. AID 2288, 2010. HeLa miR-21 FLuc reporter, luciferase, 48 h. Potency, µM (doses to about 38.3 µM), inactives show top-dose activity change, positive = activation, most hits filed as activators;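 note: % of control where 0% means no effect; miR-21 action dims this reporter so a rising signal means less miR-21 action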
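Luminescence from a firefly luciferase reporter carrying a miR-21 binding site downstream, stably expressed under a CMV promoter in HeLa cells that make miR-21 endogenously, reports miRNA modulation after 48 h compound exposure up to approximately 40uM final.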
KDM4E inh = qHTS Assay for Inhibitors of Human Jumonji Domain Containing 2E (JMJD2E); Lysine-specific demethylase 4E (Homo sapiens), B2RXH2; JMJD2E catalytic domain, FDH-coupled NADH fluorescence (FDH is formaldehyde dehydrogenase); Potency, µM (doses to about 57.1 µM), for the others: at the top dose activity change, negative = inhibition, hits mostly inhibitors; 230,000 tested, 1.6% active; active = well fitted inhibition curve with a large enough effect, not every such curve was filed as active; inconclusive = small, poorly fitted or top-dose-only effect, or another doubt; inactive = no such curve, though single readings can be large or run the other way;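 note: potency is the fitted concentration of half-maximal effect; 0% = wells with enzyme and -100% = buffer wells without enzyme; nearly all actives have a fitted effect of over 50% in size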
Target sequence (B2RXH2 1-337 limits assumed): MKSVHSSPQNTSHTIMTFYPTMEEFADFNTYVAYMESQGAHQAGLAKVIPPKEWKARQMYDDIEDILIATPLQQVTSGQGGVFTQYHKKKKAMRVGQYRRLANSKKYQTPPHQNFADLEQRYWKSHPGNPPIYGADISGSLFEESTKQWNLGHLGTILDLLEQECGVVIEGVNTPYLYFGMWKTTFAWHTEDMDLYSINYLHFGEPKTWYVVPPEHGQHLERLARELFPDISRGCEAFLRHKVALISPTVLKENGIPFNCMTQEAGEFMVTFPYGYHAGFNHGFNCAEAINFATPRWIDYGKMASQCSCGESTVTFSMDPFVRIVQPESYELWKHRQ
Sfp PPTase inh = qHTS Assay for Inhibitors of Bacillus subtilis Sfp phosphopantetheinyl transferase (PPTase). 4'-phosphopantetheinyl transferase ffp (Bacillus subtilis), Q9F4F7. Biochemical Sfp PPTase activity, qHTS. Potency, µM, inactives show largest response in the series, negative = inhibition, hits mostly inhibitors. 310,000 tested, 3.5% active;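 note: the enzyme is Sfp with the accession as filed and its product quenches rhodamine fluorescence; potency is the fitted concentration of half-maximal effect; 0% = enzyme reaction without inhibitor and -100% = no enzyme wells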
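Fluorescence-quenching assay: 15 nM Sfp-PPTase preincubated 15 min at room temperature with compound, then 5 uM rhodamine-CoA and 12.5 uM BHQ-2-labelled YbbR peptide added. Fluorescence (ex 525/em 598 nm) read at start and after 30 min; difference gives rate.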
LMNA splice mod = qHTS Assay for Modulators of Lamin A Splicing; HeLa LMNA splicing GFP/RFP minigene ratio, 48 h; Potency, µM (series often up to 46.1 µM), inactives show at the highest dose ratio change, negative = inhibition, usual class: inhibitors; 200,000 tested, 0.01% active; AID 1487, 2009; active = well fitted inhibition curve with a large enough effect in the signal ratio, with a control signal flat, not every such curve was filed as active; inconclusive = small, poorly fitted or top-dose-only effect, or effect the other way, or a change in a side signal; the % refers to the signal ratio; note: potency is the fitted concentration of half-maximal effect; % is set by controls: 0 for no effect and ±100 for the full control effect
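S3 HeLa cells stably expressing lamin A-EGFP splicing minigene plus DsRed2, 600 cells/well, 48 h compound exposure at 37C. Laser-scanning cytometry; analysed as GFP (500-530 nm)/RFP (575-640 nm) total intensity ratio; 0.5% DMSO vehicle.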
G9a block = qHTS Assay for Inhibitors of Histone Lysine Methyltransferase G9a; Potency, µM (doses to about 102 µM), for the others: at the top dose activity, negative = inhibition, most hits filed as inhibitors; Histone-lysine N-methyltransferase EHMT2 (Homo sapiens), Q96KQ7; 350,000 tested, 8.8% active; G9a H3K9 monomethylation, AlphaScreen, 2 h; note: potency is the fitted concentration of half-maximal effect; % is set by controls: 0 for no effect and ±100 for the full control effect; nearly all actives have a fitted effect of over 75% in size
Target sequence (Q96KQ7 913-1193 limits assumed): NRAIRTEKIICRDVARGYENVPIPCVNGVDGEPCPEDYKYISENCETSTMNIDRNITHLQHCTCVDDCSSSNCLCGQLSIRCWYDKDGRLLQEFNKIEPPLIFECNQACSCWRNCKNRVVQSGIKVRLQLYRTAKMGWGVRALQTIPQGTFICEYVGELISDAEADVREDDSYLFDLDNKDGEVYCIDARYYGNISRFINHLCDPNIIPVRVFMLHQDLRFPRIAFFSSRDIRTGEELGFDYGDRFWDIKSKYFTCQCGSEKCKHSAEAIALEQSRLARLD
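G9a (20 nM) was preincubated 15 min with compound, then reacted 2 h at room temperature with 500 nM biotin-H3K9 peptide and 20 µM SAM. Monomethyl-H3K9 detected by AlphaScreen using anti-H3K9me1 antibody.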
An asterisk follows results filed as active; ? = inconclusive; . = no result given; [ ] = another dose, or the depositor's remark. Unless noted, calls come from the whole dose curve; as a rule, active = well fitted curve in the direction sought with a large enough effect; inconclusive = small, poorly fitted or top-dose-only effect, or another doubt; inactive = no such curve, though single readings can be large; an effect the other way counts as inactive or inconclusive.

SMILES	ALDH1A1 block	miR-21 act	KDM4E inh	Sfp PPTase inh	LMNA splice mod	G9a block
CCc1ccc(CN(C)C(=O)c2cc(COc3ccc(OC)cc3Cl)on2)nc1	.	-42%	.	8%	.	113%
Cc1cccc(NC(=O)C(C)OC(=O)c2ccccc2NS(=O)(=O)c2cc(C)c(C)c([N+](=O)[O-])c2)c1 (configuration not stated)	-1%	-1%	-9%	19%	?	-19%[59 µM]
CCN1C(=O)CC(N2CCC(C(=O)N3CCCCCC3)CC2)C1=O (configuration not stated)	?	2%	-26%	-4%	.	-12%
Oc1c(C(c2ccccc2F)N2CCN(c3ccccc3F)CC2)sc2nc(-c3ccco3)nn12 (configuration not stated)	.	-15%	.	.	12%[46 µM]	?
Cc1ccc(C)n1-n1c(C)nc2sc(-c3ccccc3)cc2c1=O	-11%	-14%	-4%	-2%	?	14µM*
Cc1cc(C)cc(N=c2c([N+](=O)[O-])nn(-c3ccc4c(c3)OCCO4)n2O)c1	-7%	-17%	-14%	14%	?	10µM*
Cc1c(CCOC(=O)C23CC4(C)CC(C)(CC(C)(C4)C2)C3)sc[n+]1CC(=O)c1ccccc1	9%	3%	-3%	?	.	.
Cc1ccc(-c2nn(-c3cccc([N+](=O)[O-])c3)c3c2cnc2ccc(F)cc23)cc1	.	0%	.	.	-5%[46 µM]	0%[59 µM]
Brc1ccccc1/C=N/Nc1ccccn1	-1%	-41%	2%	16%	-23%[46 µM]	-4%
Cc1c(C#N)c(O)n(CCO)c(=O)c1N=Nc1ccc2c(c1)COC2=O	.	-15%	?	12%	.	50µM*
N#CCCN(C(=O)COC(=O)CNC(=O)c1cccs1)c1ccc(F)cc1	.	.	.	.	.	-8%
CCN(CC)S(=O)(=O)c1ccc(OC)c(NC(=O)c2sc3ccccc3c2Cl)c1	.	0%	.	.	.	1%[59 µM]
O=C1c2ccccc2NC(c2cccs2)N1O (configuration not stated)	.	.	.	.	.	32µM*
CC(=Nc1ccccc1)C1=C(O)COC1=O	5.6µM*	-2%	1%	2%	5%	-21%
N=C(N)c1ccc(/C=C/c2ccc(C(=N)N)cc2O)cc1	-3%	2%	28µM*	8%	?	?
CSCCC(=O)Nc1nc(-c2ccccn2)cs1	28µM*	-4%	?	-68%	.	8.9µM*
Cc1cc(N2CCN(C)CC2)nc2ccc(NC(=S)NCc3cccs3)cc12	-6%	-19%	?	5%	.	40µM*
COCCn1c(=O)cnc2cnc(OC)nc21	0%	.	.	6%	2%	-1%[0.501 µM]
O=S(=O)(NCC(c1ccccc1)N1CCNCC1)c1ccc(Cl)cc1 (configuration not stated)	8.9µM*	-8%	17%	-1%	1%	-17%[59 µM]
CCN(CC)c1ccc(NC(=O)CSc2nnc(N)s2)cc1C	-2%	7%	-1%	9%	3%	56µM*
O=C(Nc1c2c(nn1-c1ccccc1)CS(=O)(=O)C2)c1cc2ccccc2o1	.	-1%	.	-13%	.	.
CCCN(CCC)CCNc1c(NC2CCN(C(=O)OCC)CC2)c(=O)c1=O	-2%	0%	-9%	-1%	11%	-15%
O=C(NC(N1CCOCC1)C(Cl)(Cl)Cl)c1ccccc1Cl (configuration not stated)	4%	0%	0%	-7%	5%[46 µM]	20%
Cc1[nH]c(=S)c(C#N)c(C)c1Cc1ccccc1	.	-14%	7%	18µM*	.	?
O=C(Cn1c(=O)n(Cc2ccccc2)c(=O)c2ccccc21)NCc1ccco1	-6%	-9%	3%	6%	-6%	12%
SMILES	ALDH1A1 block	miR-21 act	KDM4E inh	Sfp PPTase inh	LMNA splice mod	G9a block
CCN(CC)Cc1cc2[nH]c3c4ccc(Cl)cc4ncc3c2cc1OC	.	?	?	-28%	.	45µM*
O=C(Nc1cccc([N+](=O)[O-])c1)N1CCCCCC1	.	-19%	.	6%	.	.
CCn1c(-c2ccc(N(C)C)cc2)nc2ccccc21	?	12%	?	9%	8%	79µM*
CCCC1=C/C(=C/c2ccc(-c3ccccc3OC)o2)C(=O)O1	?	-18%	?	?	?	28µM*
COc1ccc(CNC(=S)Nc2ccc(OC)cc2)cc1	?	-16%	-3%	12%	-4%	23%[59 µM]
CC1=C(C(=O)OC2CCCCCC2)C(c2ccc(C)o2)C2=C(CCCC2=O)N1 (configuration not stated)	?	-4%	6%	1%	?	?
COC(=O)c1ccc(CSc2ncn[nH]2)o1	1%	-4%	-7%	4%	?	71µM*
COc1ccc(NCc2cc3cc(OC)ccc3[nH]c2=O)cc1	8.9µM*	-1%	?	-3%	6%	?
O=C(NCC(c1cccs1)S(=O)(=O)c1cccs1)c1ccccc1F (configuration not stated)	.	-8%	.	.	3%[46 µM]	4%[59 µM]
CCOc1cc(CNC(=O)CSc2n[nH]c(-c3ccccc3)n2)cc(OCC)c1OCC	.	-4%	.	.	8%[46 µM]	-10%[59 µM]
COc1ccc(/C=N/N(C)C2=NCCN2)c(OC)c1OC	.	2%	.	2%	.	8%
O=C(NCC1CCCO1)C1CCN(CC2CCCCC2)CC1 (configuration not stated)	7%	-2%	-9%	8%	3%	?
COCCNc1ccc(-c2nc(-c3cccc(C)c3)no2)cc1[N+](=O)[O-]	.	-22%	.	.	.	-1%[59 µM]
Cc1cccc(NC(=O)C2SC(=Nc3c(C)cccc3C)C(C(=O)N3CCOCC3)=C2N)c1 (configuration not stated)	5%	3%	-15%	-13%	-20%	1.6µM*
NC(=O)c1ccc(NC(=O)C2CCN(S(=O)(=O)Cc3ccccc3)CC2)cc1	.	0%	.	.	.	?
Cc1nc(N2CCCCC2)c2ccsc2n1	-10%	3%	?	?	-5%	20µM*
CC(=O)C1=C(O)C(=O)N(Cc2ccccc2)C1c1cccs1 (configuration not stated)	-7%	-12%	2%	4%	6%	45µM*
CCc1ccc(NC(=O)c2ccc(F)c(S(=O)(=O)N3CCN(c4cc(C)ccc4C)CC3)c2)cc1	.	13%	.	.	-1%[46 µM]	0%[59 µM]
